Source: PubChem (National Center for Advancing Translational Sciences (NCATS))
Hits are enriched below; roughly 9.2% of the tested compounds scored in any of these assays.
SMN2 splice enh = increases expression of the SMN2 splice variant | Potency, µM (top dose mostly 46.1 µM), for the others: top-dose activity change, positive = activation, most hits filed as activators | HEK293 SMN2-luciferase splicing reporter, luminescence, 30-36 h | actives 2.8% (n = 210,000); note: % of control where 0% means no effect; nearly all actives have a fitted effect of over 55% in size
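qHTS luciferase splicing reporter: luminescence rises when SMN2 exon 7 is included in transfected HEK293 cells. Compound exposure lasted 30-36 h at 37C, with 4.5 mM final sodium butyrate as control, followed by a ONE-Glo read.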
ELG1 repair inh = ELG1-dependent DNA repair inhibition | actives 2.3% (n = 330,000) | Potency, µM (highest dose often 46.1 µM), inactives show top-dose activity change, negative = inhibition, usual class: inhibitors | HEK293T ELG1-luciferase reporter, luminescence, 16 h; DNA damage induced by 5-fluorouridine; note: % is set by controls: 0 for no effect and ±100 for the full control effect; nearly all actives have a fitted effect of over 55% in size
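Step one: seed 2,000 cells per well. Step two: pin-transfer compound or DMSO alongside 5-fluorouridine. Step three: incubate 16 hr, 37 °C, 5% CO2. Step four: add ONE-Glo, wait 30 min, read luminescence.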
Rab9 prom act = Rab9 promoter activation; Huh7 Rab9 promoter-luciferase reporter, luminescence, 24 h; Potency, µM (series often up to 9.22 µM), for inactives: at the highest dose activation, negative = inhibition, most hits filed as activators; actives 2.8% (n = 320,000); note: % of control where 0% means no effect; nearly all actives have a fitted effect of over 60% in size
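Huh7 cells stably carrying a Rab9 promoter-luciferase reporter, 1500 cells per well in OP-MEM I with 10% FBS, treated with compound 24 hours at 37C. Luciferase activity read by luminescence after 10 minutes with Amplite reagent.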
FLuc modulator = counter-screen for miR-21 project: firefly luciferase inhibitors or activators; purified FLuc, Km substrates, luminescence inhibition; P08659; actives 6.9% (n = 360,000); AID 588342; Potency, µM (highest dose often 57.5 µM), inactives show at the highest dose activity change, negative = inhibition, most hits filed as inhibitors;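 note: plate controls were vehicle for no effect and reference inhibitor for full effect; nearly all actives have a fitted effect of over 55% in size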
Target sequence (P08659 whole entry, looked up): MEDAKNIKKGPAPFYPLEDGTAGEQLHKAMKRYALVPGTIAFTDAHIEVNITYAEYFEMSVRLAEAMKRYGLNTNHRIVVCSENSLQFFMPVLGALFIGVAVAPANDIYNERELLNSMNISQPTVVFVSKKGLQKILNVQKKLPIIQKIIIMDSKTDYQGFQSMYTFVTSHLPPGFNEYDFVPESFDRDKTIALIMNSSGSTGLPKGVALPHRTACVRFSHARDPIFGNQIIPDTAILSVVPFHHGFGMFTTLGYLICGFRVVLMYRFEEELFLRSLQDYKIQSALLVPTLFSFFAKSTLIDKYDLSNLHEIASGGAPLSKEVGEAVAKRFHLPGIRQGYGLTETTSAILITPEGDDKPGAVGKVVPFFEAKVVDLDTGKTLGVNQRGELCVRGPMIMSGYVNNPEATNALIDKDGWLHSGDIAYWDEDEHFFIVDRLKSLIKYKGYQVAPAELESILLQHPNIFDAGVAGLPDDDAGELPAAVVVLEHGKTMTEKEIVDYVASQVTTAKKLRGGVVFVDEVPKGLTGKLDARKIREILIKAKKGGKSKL
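Purified P. pyralis luciferase, 10 nM final, with Km-level 10 uM D-luciferin and 10 uM ATP in 50 mM Tris acetate pH 7.5, 10 mM Mg acetate, 0.01% Tween-20, 0.05% BSA; 6-point qHTS titration about 60 µM downward; luminescence read.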
NPC1 prom act = NPC1 promoter activation; Huh7 NPC1 promoter luciferase reporter, 24 h; Potency, µM (doses to about 9.22 µM), inactives show at the highest dose activation, actives largely listed as activators; actives 2.4% (n = 320,000); AID 485313; note: % of control where 0% means no effect; nearly all actives have a fitted effect of over 60% in size
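In 1536-well qHTS, Huh7 cells harboring an NPC1 promoter–luciferase construct received compound for 24 h; activation was quantified by luminescence following luciferase reagent addition.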
ELG1 genotox = genotoxicity induction in ELG1-luciferase HEK293T cells | actives 1.3% (n = 330,000) | HEK293T ELG1-luciferase reporter, luminescence, 16 h | AID 504466 | Potency, µM (highest dose often 46 µM), for the others: at the top dose activity change, positive = activation, usual class: activators; note: % of control where 0% means no effect; nearly all actives have a fitted effect of over 60% in size
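DMSO vehicle served as control against compound-treated ELG1-luciferase HEK293T cells; exposure lasted 16 hr at 37 °C and 5% CO2, followed by ONE-Glo luminescence detection after 30 min.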
* = called active by the depositor; u = inconclusive; x = no result shown; ! = not active in a repeat; [ ] = remark or other dose. Calls come from the whole dose curve; as a rule, active = well fitted curve in the direction sought with a large enough effect; inconclusive = small, poorly fitted or top-dose-only effect, or another doubt; inactive = no such curve, though single readings can be large; an effect the other way counts as inactive or inconclusive. Potency is the fitted concentration of half-maximal effect.

SMILES	SMN2 splice enh	ELG1 repair inh	Rab9 prom act	FLuc modulator	NPC1 prom act	ELG1 genotox
CS(=O)(=O)c1cccc(-c2csc(N3CCC(C(N)=O)CC3)n2)c1	x	u	u	0%	2.5µM*!	10%
O=S(=O)(Nc1ncccn1)c1ccc(NC(=S)Nc2ccccc2Cl)cc1	x	-14%	-6%	0%	3%	-1%
CCOC(=O)c1ccc(NC(=O)CCn2nnc3ccccc32)cc1	10%	19%	3%	0%	-1%	6%
O=C(O)c1ccccc1COc1ccccc1Cl	26%	u	0%	15µM*	4%	12%
COCCCNC(=O)CN1C(=O)COc2ccc(S(=O)(=O)N3CC(C)CC(C)C3)cc21 (stereo unspecified)	x	-3%	0%	3%	0%	3%
CCN(C(=O)COC(=O)c1cn(-c2ccccc2)nc1-c1ccccc1)C1CCS(=O)(=O)C1 (stereo unspecified)	11%	5%	-1%	24µM*	-3%	5%
c1ccc(C2c3[nH]c4ccccc4c3CCN2Cc2cccn2-c2ccccn2)nc1 (stereo unspecified)	x	-8%	-2%	-5%	2%	-13%
Cc1cc(-c2nnco2)c(C)n1-c1ccccc1	u	u	u	12µM*	u	11µM*
Cc1csc(NC(=O)CSc2nnc(NC(=O)COc3ccccc3)s2)n1	26%	23%	12%	2.1µM*	6%	8%
CCOC(=O)N1CCN(S(=O)(=O)c2ccc(C)c([N+](=O)[O-])c2)CC1	x	8%	-7%	-3%	-3%	-5%
CC(C)Sc1nc(N)nc(-c2cccs2)c1C#N	18µM*	u	2.8µM*	17µM*	u	u
O=C(CSc1nncs1)Nc1ccc2c(c1)OCCO2	18%	u	u	u	u	15µM*
O=C(O)c1ccccc1-c1cn2cc(Cl)ccc2n1	18%	u	u	7.6µM*	18%	-4%
COc1cc(NC(=O)Cn2nc(C(F)(F)F)c3c2CCC3)cc(OC)c1OC	-2%	x	x	-2%	x	x
O=C(NCCC1=CCCCC1)c1ccc2c(=O)n3c(nc2c1)CCCCC3	-16%	-8%	4%	-18%	13%	0%
CC(=O)Nc1sc(-c2ccccc2)nc1-c1ccccc1	-28%	u	-2%	-25%	0%	15%
Cc1cccc(C(=O)NN/C=C/C(=O)c2ccccc2)c1	x	8%	-3%	-18%	-4%	2%
COc1cccc(/C=C2\SC(=O)N(CC(=O)NCCCn3ccnc3)C2=O)c1	x	u	-1%	24µM*	3%	5%
O=C(Nc1ccc(F)c(F)c1)C(c1ccccc1)N1Cc2ccccc2C1=O (stereo unspecified)	x	x	x	7%	x	x
Cc1ccc(Nc2nc(-c3cccnc3)cs2)cc1C	x	u	u	0.85µM*	u	2.3µM*
CC(=O)c1nnn(-c2ccc([N+](=O)[O-])cc2C)c1C	8%	5%	-1%	-1%	-4%	-8%
COc1ccc(C(=O)/C=C/C(=O)N(Cc2ccccc2OC)C(C(=O)NC2CCCCC2)c2ccncc2)c(O)c1 (stereo unspecified)	-13%	21µM*	-1%	-1%	-3%	-13%
CCC1CCCCN1CCCNC(=O)c1ccc(CS(=O)(=O)c2ccccc2C)o1 (stereo unspecified)	x	15%	4%	2%	2%	-2%
COc1cc2nc(Nc3ccc(C)c(C)c3)nc(N)c2cc1OC	-8%	-3%	-12%	u	0%	13%
Cc1nn(-c2ccccc2)c2sc(-c3nnc(SCC(=O)O)o3)cc12	-17%	-10%	u	u	2%	15%
SMILES	SMN2 splice enh	ELG1 repair inh	Rab9 prom act	FLuc modulator	NPC1 prom act	ELG1 genotox
COc1ccc(/C=N/Nc2nnc(-c3ncc[nH]3)c3ccccc23)cc1	14%	u	u	0.34µM*	2.8µM*	16%
CCc1ccc(OCC(=O)N(Cc2ccc(C)o2)C2CCS(=O)(=O)C2)cc1 (stereo unspecified)	16%	x	x	6%	x	x
COc1ccccc1N1CCN(C(=O)/C=C/c2ccco2)CC1	x	u	18%	u	4%	12%
COc1ccc(C(=O)c2c[nH]c3ccccc23)cc1	u	x	x	3.4µM*	x	x
NS(=O)(=O)c1ccc(NC(=O)C(=O)NCCC(=O)O)cc1	x	0%	-4%	-2%	-5%	-1%
COc1cc2ccccc2cc1C(=O)Nc1ccc2oc(-c3ccccc3)nc2c1	12%	x	x	0%	x	x
Cc1ccc(N(C)S(=O)(=O)c2cccc(C(=O)NCCCN3CCCC3=O)c2)cc1	x	3%	-5%	0%	2%	2%
COc1ccc(OCC(O)COc2ccc(C(=O)O)cc2)cc1 (stereo unspecified)	10%	9%	-3%	15µM*	3%	3%
COc1ccccc1NC(=O)C(=O)NCC(c1cccnc1)N1CCc2ccccc2C1 (stereo unspecified)	x	x	x	0%	x	x
Cc1sc2ncnc(NCCc3ccc(S(N)(=O)=O)cc3)c2c1C	-99%	18µM*	-28%	4%	-18%	-18%
N#C/C(=C\c1ccc(-c2nc3ccccc3s2)o1)C(N)=O	x	u	u	2.7µM*	3.2µM*	18%
COc1cc(/C=C(\C#N)C(=O)Nc2ccc3c(c2)OCCO3)ccc1O	x	2%	12%	0.27µM*	-5%	5%
COc1cc(/C=C2\C(=O)N(c3ccccc3)N=C2C)ccc1Oc1ccc([N+](=O)[O-])cc1[N+](=O)[O-]	-18%	u	4%	u	0%	2%
COC(=O)c1ccc(COc2cccc3c2CCN(Cc2cccc(C)c2)C3=O)o1	-55%	u	-8%	3%	-10%	5%
O=[N+]([O-])c1ccc(N2CCCC2)nc1N1CCCC1	x	-1%	15%	-3%	-4%	-3%
C/C(=N\Nc1cccc2cccnc12)c1ccccn1	2µM*	u	0.79µM*	0.34µM*	3.2µM*	u
CCCCOc1ccc(/C=C/C(=O)N(CC)CC(=O)Nc2ccc3c(c2)OCCO3)cc1OC	x	18µM*	2%	-4%	-5%	-10%
COc1ccc(CCN(Cc2cccs2)S(=O)(=O)c2ccc(-n3cnnn3)cc2)cc1OC	-64%	16µM*	-5%	4%	-5%	-11%
O=C(N=C1SC2CS(=O)(=O)CC2N1c1cc(Cl)ccc1Cl)C1CCCO1 (stereo unspecified)	x	u	-1%	3%	-3%	3%
COc1cc(/C=C/C(=O)C2C(=O)C=C(C)OC2=O)cc(OC)c1O (stereo unspecified)	-53%	2.6µM*	-7%	-17%	-4%	1%
NNC(=O)c1oc2nc(-c3ccc(Cl)cc3)cc(-c3ccccc3)c2c1N	x	16µM*	1%	0%	-10%	-8%
O=C(NCC(=O)N1CCN(c2ccc(C(F)(F)F)cn2)CC1)c1ccc(Br)o1	x	-16%	-5%	4%	-8%	-5%
